Reference: the supplement of paper PMC10849652
Of roughly 7,900 targets only a part is listed; those with a hit were picked by preference. About 0.6% of all pairs of compound and target were hits. Values without a mark were called inactive.

Experiments:
Assay in all cases: log2 fold change, soluble protein after heating vs DMSO (PISA); higher = thermal stabilisation; K562 cells, 10 uM, 30 min; active = over 0.2 and 3.5 SD of the protein, either way, in both replicates (recomputed)
[1] = compound: Cc1ccc(NC(=O)c2ccc(CN3CC[C@H](N(C)C)C3)c(C(F)(F)F)c2)cc1Nc1nccc(-c2cncnc2)n1 [bafetinib]
In short: (§1)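 Soluble protein was quantified by TMTpro 16plex LC-MS/MS after channel sums were equalised. It was obtained as the supernatant after 21,000xg for 90 min from pooled aliquots of K562 cells (2×10^6 cells/mL, 10 μM compound, 30 min) heated for 3 min across 48°C-58°C and extracted in PBS with 0.5% NP-40 at 4°C. Thermal stability values are relative to control samples and come from duplicates. They are given as log2 fold changes.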

[2] = compound: Cc1cccc(CC(=O)N2CCc3c2ccc(-c2cn(C)c4ncnc(N)c24)c3F)n1
In short: as §1

[3] = compound: Cc1cn(-c2cc(NC(=O)c3ccc(C)c(Nc4nccc(-c5cccnc5)n4)c3)cc(C(F)(F)F)c2)cn1 [nilotinib]
In short: as §1

[4] = compound: Cc1nc(Nc2n[nH]c3c2CN(C(=O)N[C@H](CN(C)C)c2ccccc2)C3(C)C)c2sccc2n1
In short: as §1

[5] = compound: Cc1nc(Nc2ncc(C(=O)Nc3c(C)cccc3Cl)s2)cc(N2CCN(CCO)CC2)n1 [dasatinib]
In short: as §1

[6] = compound: Cc1ncc(-c2ccnc(Nc3ccc(S(C)(=O)=O)cc3)n2)n1C(C)C
In short: as §1

[7] = compound: Cn1cc(-c2ccc3c(c2)CCN3C(=O)Cc2cccc(C(F)(F)F)c2)c2c(N)ncnc21
In short: as §1

[8] = compound: Cn1cc(-c2ccc3nnc(C(F)(F)c4ccc5ncccc5c4)n3n2)cn1
In short: as §1

[9] = compound: Cn1cncc1[C@@](N)(c1ccc(Cl)cc1)c1ccc2c(c1)c(-c1cccc(Cl)c1)cc(=O)n2C [tipifarnib]
In short: as §1

[10] = compound: FC(F)(F)c1ccc(/C=C/c2nc(COc3ccc(CCCCn4ccnn4)cc3)co2)cc1 [mubritinib]
In short: as §1

[11] = compound: NC(=O)Nc1cc(-c2cccc(F)c2)sc1C(=O)N[C@H]1CCCNC1
In short: as §1

[12] = compound: NC(=O)c1cnc(N[C@@H]2CCCC[C@@H]2N)nc1Nc1cccc(-n2nccn2)c1
In short: as §1

[13] = compound: NC1(c2ccc(-c3nc4ccn5c(=O)[nH]nc5c4cc3-c3ccccc3)cc2)CCC1
In short: as §1

[14] = compound: NCC(=O)Nc1ccc(-n2nc(C(F)(F)F)cc2-c2ccc3c(ccc4ccccc43)c2)cc1
In short: as §1

[15] = compound: Nc1ccccc1NC(=O)c1ccc(CNC(=O)OCc2cccnc2)cc1 [entinostat]
In short: as §1

[16] = compound: O=C(CCCCCCC(=O)Nc1ccccc1)NO [vorinostat]
In short: as §1

[17] = compound: O=C(CCCCCCNC(=O)c1cnc(N(c2ccccc2)c2ccccc2Cl)nc1)NO [citarinostat]
In short: as §1

[18] = compound: O=C(O)c1ccc2c(c1)nc(Nc1cccc(Cl)c1)c1ccncc12 [silmitasertib]
In short: as §1

[19] = compound: O=C1NC(=O)C(c2cnc3ccccn23)=C1c1cn2c3c(cc(F)cc13)CN(C(=O)N1CCCCC1)CC2
In short: as §1

[20] = compound: c1cc(OCCN2CCCCC2)cc(-c2n[nH]c3ccc(-c4nnc[nH]4)cc23)c1
In short: as §1

UniProt P42025, sequence (P42025 whole entry, looked up): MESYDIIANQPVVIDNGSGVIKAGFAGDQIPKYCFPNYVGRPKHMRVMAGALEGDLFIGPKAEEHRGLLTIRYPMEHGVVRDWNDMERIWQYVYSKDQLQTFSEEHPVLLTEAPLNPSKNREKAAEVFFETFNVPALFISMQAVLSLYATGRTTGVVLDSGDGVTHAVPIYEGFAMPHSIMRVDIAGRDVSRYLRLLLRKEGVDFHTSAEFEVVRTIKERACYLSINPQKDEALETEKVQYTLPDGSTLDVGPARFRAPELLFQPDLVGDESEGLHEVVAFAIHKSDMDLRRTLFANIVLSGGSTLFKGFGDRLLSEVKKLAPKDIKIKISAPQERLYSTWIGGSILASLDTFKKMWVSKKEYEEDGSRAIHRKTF
UniProt Q14137, sequence (Q14137 whole entry, looked up): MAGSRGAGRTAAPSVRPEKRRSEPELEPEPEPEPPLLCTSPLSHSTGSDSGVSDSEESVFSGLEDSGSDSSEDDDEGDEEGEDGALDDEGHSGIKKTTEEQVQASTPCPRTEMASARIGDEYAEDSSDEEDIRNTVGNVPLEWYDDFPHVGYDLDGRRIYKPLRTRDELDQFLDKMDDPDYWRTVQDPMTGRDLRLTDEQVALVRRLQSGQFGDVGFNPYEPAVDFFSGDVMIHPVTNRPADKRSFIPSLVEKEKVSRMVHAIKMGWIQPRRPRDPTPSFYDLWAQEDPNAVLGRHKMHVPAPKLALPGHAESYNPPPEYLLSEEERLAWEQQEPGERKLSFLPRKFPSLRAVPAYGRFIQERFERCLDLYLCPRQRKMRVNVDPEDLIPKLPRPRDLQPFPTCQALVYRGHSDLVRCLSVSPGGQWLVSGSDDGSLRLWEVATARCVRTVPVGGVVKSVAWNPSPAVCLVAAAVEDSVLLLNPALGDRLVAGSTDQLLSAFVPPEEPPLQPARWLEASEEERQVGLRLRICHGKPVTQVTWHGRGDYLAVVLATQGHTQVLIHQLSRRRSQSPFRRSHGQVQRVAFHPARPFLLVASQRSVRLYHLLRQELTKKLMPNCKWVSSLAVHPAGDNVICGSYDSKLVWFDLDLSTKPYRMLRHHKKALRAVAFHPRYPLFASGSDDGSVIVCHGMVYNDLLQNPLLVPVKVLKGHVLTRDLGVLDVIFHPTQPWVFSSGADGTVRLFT
UniProt O00116, sequence (O00116 whole entry, looked up): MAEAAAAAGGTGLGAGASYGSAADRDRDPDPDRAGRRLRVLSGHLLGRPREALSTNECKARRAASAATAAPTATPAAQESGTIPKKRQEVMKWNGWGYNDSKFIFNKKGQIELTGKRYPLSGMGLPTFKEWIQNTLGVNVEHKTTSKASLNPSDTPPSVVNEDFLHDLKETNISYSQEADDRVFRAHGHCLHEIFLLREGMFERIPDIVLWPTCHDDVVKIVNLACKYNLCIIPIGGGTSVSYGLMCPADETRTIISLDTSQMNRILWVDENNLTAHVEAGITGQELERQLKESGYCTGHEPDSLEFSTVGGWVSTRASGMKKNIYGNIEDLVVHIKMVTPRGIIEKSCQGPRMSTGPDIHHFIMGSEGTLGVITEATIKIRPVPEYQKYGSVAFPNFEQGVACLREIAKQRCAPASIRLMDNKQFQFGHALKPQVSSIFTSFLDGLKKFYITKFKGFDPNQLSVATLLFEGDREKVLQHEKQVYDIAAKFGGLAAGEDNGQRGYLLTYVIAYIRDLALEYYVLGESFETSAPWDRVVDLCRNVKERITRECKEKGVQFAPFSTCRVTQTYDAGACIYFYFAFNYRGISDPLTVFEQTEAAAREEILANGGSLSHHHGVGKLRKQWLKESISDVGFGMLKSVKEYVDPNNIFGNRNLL
UniProt Q13535, sequence (Q13535 whole entry, looked up): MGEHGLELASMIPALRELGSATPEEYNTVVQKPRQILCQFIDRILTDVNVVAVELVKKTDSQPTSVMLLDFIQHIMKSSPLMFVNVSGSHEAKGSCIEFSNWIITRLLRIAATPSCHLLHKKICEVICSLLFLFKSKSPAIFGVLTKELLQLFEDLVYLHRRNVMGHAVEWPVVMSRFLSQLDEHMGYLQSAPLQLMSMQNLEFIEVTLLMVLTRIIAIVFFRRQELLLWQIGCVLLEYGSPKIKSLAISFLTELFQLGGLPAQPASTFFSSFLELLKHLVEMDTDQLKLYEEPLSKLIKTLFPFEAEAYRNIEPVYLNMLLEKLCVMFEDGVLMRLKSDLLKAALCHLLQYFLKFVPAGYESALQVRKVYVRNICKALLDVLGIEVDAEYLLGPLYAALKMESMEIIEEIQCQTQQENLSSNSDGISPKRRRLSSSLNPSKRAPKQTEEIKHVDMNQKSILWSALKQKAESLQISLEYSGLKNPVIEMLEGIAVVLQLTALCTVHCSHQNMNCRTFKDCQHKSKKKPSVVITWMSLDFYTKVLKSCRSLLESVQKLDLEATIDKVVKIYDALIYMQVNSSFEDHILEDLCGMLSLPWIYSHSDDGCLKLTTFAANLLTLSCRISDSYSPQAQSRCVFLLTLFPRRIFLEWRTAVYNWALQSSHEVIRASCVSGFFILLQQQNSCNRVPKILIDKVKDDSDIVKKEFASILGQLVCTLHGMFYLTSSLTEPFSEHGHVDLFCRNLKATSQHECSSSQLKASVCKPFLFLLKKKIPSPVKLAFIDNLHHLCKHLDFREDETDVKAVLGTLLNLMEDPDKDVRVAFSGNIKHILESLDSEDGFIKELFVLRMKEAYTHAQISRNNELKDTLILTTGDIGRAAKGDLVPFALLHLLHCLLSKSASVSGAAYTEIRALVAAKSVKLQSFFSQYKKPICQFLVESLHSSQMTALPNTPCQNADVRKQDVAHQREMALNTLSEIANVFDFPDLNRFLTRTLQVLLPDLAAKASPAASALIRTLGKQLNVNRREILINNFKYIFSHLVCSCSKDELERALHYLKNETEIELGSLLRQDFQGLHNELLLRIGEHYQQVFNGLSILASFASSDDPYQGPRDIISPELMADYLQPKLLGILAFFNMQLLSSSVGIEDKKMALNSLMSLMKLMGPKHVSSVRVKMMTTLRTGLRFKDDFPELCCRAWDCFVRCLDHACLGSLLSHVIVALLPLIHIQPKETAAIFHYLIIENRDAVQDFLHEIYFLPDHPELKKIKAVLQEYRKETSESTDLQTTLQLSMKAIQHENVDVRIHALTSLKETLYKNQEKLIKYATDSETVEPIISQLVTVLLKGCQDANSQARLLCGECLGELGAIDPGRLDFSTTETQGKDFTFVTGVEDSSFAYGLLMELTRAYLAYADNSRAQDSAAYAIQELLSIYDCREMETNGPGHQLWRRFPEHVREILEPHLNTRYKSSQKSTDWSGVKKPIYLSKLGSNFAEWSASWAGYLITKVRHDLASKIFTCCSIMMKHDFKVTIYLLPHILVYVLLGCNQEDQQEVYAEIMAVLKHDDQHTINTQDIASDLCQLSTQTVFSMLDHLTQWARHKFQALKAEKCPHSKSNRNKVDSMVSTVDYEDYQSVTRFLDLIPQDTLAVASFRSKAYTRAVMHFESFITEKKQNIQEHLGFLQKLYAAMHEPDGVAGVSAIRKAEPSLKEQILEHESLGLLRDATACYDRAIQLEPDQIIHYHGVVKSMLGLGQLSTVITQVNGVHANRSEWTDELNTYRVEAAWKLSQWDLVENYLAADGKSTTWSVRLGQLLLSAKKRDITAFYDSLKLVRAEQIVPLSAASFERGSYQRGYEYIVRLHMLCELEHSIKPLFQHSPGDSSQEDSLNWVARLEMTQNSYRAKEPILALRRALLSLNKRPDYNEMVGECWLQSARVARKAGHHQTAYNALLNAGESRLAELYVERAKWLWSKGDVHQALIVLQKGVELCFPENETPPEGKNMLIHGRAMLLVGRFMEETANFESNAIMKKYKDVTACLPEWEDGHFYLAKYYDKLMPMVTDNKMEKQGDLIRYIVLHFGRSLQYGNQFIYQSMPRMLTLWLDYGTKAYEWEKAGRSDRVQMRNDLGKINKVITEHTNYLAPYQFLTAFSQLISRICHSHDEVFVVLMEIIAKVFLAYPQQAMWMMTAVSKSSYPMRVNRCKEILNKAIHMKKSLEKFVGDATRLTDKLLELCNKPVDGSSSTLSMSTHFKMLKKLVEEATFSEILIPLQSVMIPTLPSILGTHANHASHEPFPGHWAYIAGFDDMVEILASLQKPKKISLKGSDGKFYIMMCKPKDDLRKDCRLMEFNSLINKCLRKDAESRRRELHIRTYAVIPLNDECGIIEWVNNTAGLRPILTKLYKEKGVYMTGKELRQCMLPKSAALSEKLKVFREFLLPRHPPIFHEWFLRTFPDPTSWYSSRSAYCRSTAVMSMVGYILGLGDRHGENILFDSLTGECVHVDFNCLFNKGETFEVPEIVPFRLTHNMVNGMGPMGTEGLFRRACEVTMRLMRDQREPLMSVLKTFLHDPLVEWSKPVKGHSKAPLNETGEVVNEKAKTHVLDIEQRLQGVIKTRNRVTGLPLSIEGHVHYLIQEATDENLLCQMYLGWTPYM
UniProt Q6P6C2, sequence (Q6P6C2 whole entry, looked up): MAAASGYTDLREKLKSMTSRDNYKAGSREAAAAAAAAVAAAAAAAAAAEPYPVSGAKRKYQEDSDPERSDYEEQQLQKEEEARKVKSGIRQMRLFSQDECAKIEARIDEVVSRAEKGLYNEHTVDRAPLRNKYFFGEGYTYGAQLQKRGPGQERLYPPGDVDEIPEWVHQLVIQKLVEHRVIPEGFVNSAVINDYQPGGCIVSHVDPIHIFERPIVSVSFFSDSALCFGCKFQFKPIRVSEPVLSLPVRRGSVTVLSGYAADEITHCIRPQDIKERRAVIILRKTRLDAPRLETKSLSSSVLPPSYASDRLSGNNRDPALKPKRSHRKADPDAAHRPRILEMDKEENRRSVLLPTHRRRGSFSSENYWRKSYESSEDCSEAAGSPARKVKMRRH
UniProt P55957, sequence (P55957 whole entry, looked up): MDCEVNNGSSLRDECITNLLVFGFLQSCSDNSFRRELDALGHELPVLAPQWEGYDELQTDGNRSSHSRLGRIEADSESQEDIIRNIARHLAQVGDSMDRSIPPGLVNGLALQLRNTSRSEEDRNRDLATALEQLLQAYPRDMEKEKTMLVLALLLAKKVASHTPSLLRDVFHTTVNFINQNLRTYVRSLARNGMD

| Target | log2 fold change [1] | log2 fold change [2] | log2 fold change [3] | log2 fold change [4] | log2 fold change [5] | log2 fold change [6] | log2 fold change [7] | log2 fold change [8] | log2 fold change [9] | log2 fold change [10] | log2 fold change [11] | log2 fold change [12] | log2 fold change [13] | log2 fold change [14] | log2 fold change [15] | log2 fold change [16] | log2 fold change [17] | log2 fold change [18] | log2 fold change [19] | log2 fold change [20] |
| --- | --- | --- | --- | --- | --- | --- | --- | --- | --- | --- | --- | --- | --- | --- | --- | --- | --- | --- | --- | --- |
| ALDH6A1 (UniProt Q02252) | -0.045 | -0.103 | -0.003 | 0.018 | -0.204 | -0.015 | -0.019 | -0.019 | 0.01 | -0.528 (active) | -0.02 | 0.034 | -0.045 | -0.116 | -0.052 | 0.021 | 0.062 | 0.048 | -0.072 | -0.043 |
| ARMC10 (UniProt Q8N2F6) | 0.046 | 0.015 | -0.063 | -0.034 | -0.125 | -0.012 | -0.052 | -0.115 | 0.001 | -0.096 | -0.039 | 0.003 | 0.005 | 0.028 | 0.005 | 0.056 | 0.096 | 0.054 | -0.039 | -0.062 |
| BOP1 (UniProt Q14137) | 0.031 | -0.083 | -0.028 | -0.159 | 0.02 | -0.122 | -0.038 | -0.087 | 0.114 | -0.114 | 0.002 | -0.027 | 0.04 | -0.018 | -0.004 | 0.107 | 0.035 | 0.038 | -0.351 (active) | -0.073 |
| ACADM isoform 2 (UniProt P11310) | -0.073 | 0.002 | -0.013 | 0.025 | -0.054 | -0.002 | 0.039 | 0.024 | 0.012 | 0.016 | -0.044 | 0.01 | -0.024 | 0.029 | -0.019 | -0.007 | 0.037 | -0.032 | -0.101 | 0.009 |
| AAR2 (UniProt Q9Y312) | -0.019 | -0.062 | 0.058 | 0.009 | -0.006 | 0.019 | -0.079 | -0.034 | 0.004 | -0.036 | -0.016 | -0.015 | 0.066 | -0.034 | 0.026 | 0.19 | -0.009 | 0.035 | 0.04 | -0.067 |
| ACSL5 isoform 3 (UniProt Q9ULC5) | -0.271 (active) | -0.01 | -0.055 | -0.06 | 0.062 | 0.012 | 0.066 | 0.007 | 0.043 | -0.018 | -0.007 | -0.066 | -0.042 | -0.184 | 0.081 | 0.005 | -0.035 | 0.002 | -0.103 | -0.052 |
| AHCYL1 (UniProt O43865) | -0.009 | -0.135 | 0.006 | 0.029 | 0.005 | 0.116 | 0.041 | 0.041 | -0.014 | -0.055 | 0.183 | 0.106 | 0.003 | 0.046 | -0.109 | 0.116 | -0.017 | 0.188 | -0.002 | 0.253 |
| BID isoform 2 (UniProt P55957) | -0.035 | -0.071 | 0.019 | -0.006 | 0.018 | 0.005 | 0.038 | 0.007 | -0.079 | 0.044 | 0.032 | 0.019 | -0.037 | 0.052 | -0.018 | -0.039 | 0.006 | -0.008 | 0.042 | 0.005 |
| BTBD6 (UniProt Q96KE9) | -0.007 | 0.011 | 0.277 | -0.044 | 0.008 | -0.098 | 0.239 | -0.003 | -0.121 | 0.153 | 0.054 | 0.102 | 0.469 | 0.199 | -0.039 | 0.081 | 0.273 | -0.352 | -0.011 | 0.118 |
| ATR (UniProt Q13535) | -0.036 | -0.028 | -0.07 | 0.036 | -0.123 | -0.054 | 0.012 | 0.039 | -0.022 | -0.013 | -0.003 | 0.002 | 0.044 | -0.089 | 0.017 | 0.057 | 0.039 | 0.035 | -0.058 | -0.066 |
| AGPS (UniProt O00116) | -0.068 | 0.025 | 0.039 | -0.012 | -0.023 | 0.006 | 0.09 | 0.01 | 0.032 | 0.112 | -0.013 | 0.007 | -0.112 | 0 | 0.023 | 0.045 | 0.058 | 0.011 | -0.107 | -0.011 |
| ALKBH5 (UniProt Q6P6C2) | 0.038 | -0.15 | 0.018 | -0.025 | 0.014 | 0.011 | -0.042 | 0.011 | 0.077 | -0.019 | 0.031 | -0.021 | 0.102 | 0.052 | -0.076 | 0.18 | 0.109 | 0.033 | 0.076 | 0.042 |
| AGPAT5 (UniProt Q9NUQ2) | -0.133 | 0.021 | 0.008 | 0.04 | -0.058 | -0.035 | 0.09 | 0.045 | 0.02 | 0.014 | -0.044 | 0.016 | -0.029 | -0.047 | -0.027 | -0.002 | 0.045 | -0.001 | -0.076 | -0.027 |
| ACTR1B (UniProt P42025) | -0.062 | -0.221 | 0.034 | -0.011 | 0.034 | 0.083 | -0.011 | 0.003 | 0.077 | -0.001 | 0.075 | 0.027 | -0.003 | 0.004 | -0.034 | 0.459 (active) | 0.078 | 0.023 | 0.06 | -0.004 |
| BCLAF1 (UniProt Q9NYF8) | -0.028 | 0.059 | 0.02 | -0.609 (active) | 0.081 | -0.14 | -0.018 | -0.065 | -0.005 | 0.031 | 0.01 | 0.006 | 0.003 | 0.064 | 0.047 | 0.109 | 0.07 | -0.361 | 0.128 | -0.31 |
| ACSF3 (UniProt Q4G176) | -0.13 | -0.105 | 0.084 | 0.135 | -0.073 | 0.022 | -0.278 | -0.02 | 0.062 | -0.433 (active) | -0.016 | -0.073 | -0.098 | -0.184 | 0.069 | 0.007 | 0.197 | 0.109 | 0.035 | -0.107 |
